The text below walks through data of PubChem BioAssay.

Calls of active or inactive are those of the source.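 The calls were made as follows, unless noted: active = inhibition above 20% together with a positive visual image hit; inconclusive = visual image hit but inhibition not above 20%; inactive = no visual image hit.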

A short description of the first experiment: inhibitors of TNFa-induced NFkB p65 translocation, primary screen, imaging, HUVEC, MLSMR starter and 10KST1 sets (AID 438).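 Also: compound added about 3h40 before a 20 min TNFalpha stimulation.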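 As to inhibition: signal is the nuclear over cytoplasmic p65 intensity ratio per well.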 Particulars: HUVEC TNFa-induced p65 nuclear translocation; cell count: measured here: nuclei count (cytotoxicity indicator), at 2.08 µM; inhibition: at 2 µM, stronger effect = higher value, 0% TNFa-plus-vehicle, 100% no-TNFa wells.
In the case of `O=C(Cc1ccc(S(=O)(=O)N2CCCC2)s1)Nc1nc2c(s1)CCCC2`, the cell count came to 577 and the inhibition (in general, the relative decrease from the control value, in per cent) was 22.2% (inactive).
In the same order, the values of `Cn1nnnc1SCC(=O)NCc1ccco1` are 467 and 4.6% (inactive).
On the same counts, the results for `COc1cc(Cn2c(C(=O)O)cc3sccc32)cc(OC)c1OC` are 434 and 8.6% (inactive).
With `CCOCCCNC(=O)CCNS(=O)(=O)c1ccc(C)cc1`, the inhibition is -15% (inactive) and the cell count is 547.
Consider `COc1ccc2c(c1)CCc1c(C(=O)N3CCCc4ccccc43)noc1-2`, for which the inhibition was -4.5% (inactive) and the cell count turned out to be 419.
On the same counts, the results for `COc1ccc(OC)c(NC(=O)C2CCN(c3cc(-c4ccccc4)nc4ncnn34)CC2)c1` are 2.1% (inactive) and 449.
In the same order, the values of `CC(C)C12CN3CC(C(C)C)(CN(C1)C3c1ccc3c(c1)OCO3)C2=O` (stereo not drawn) are 10.8% (inactive) and 412.
In the same order, the values of `C/C(CC(O)(/C=N/O)c1ccccc1)=N\O` (stereo not drawn) are 2.4% (inactive) and 343.
With `CCCCc1oc2ccccc2c1C(=O)c1cc(I)c(OCCN(CC)CC)c(I)c1`, the inhibition was -9% (inactive) and the cell count stood at 651.
As to `Cn1cc(C(=O)NC2CCCCCCC2)c(=O)c2cc(S(=O)(=O)N3CCCC3)ccc21`, the inhibition is 3.5% (inactive) and the cell count was 614.
On the same counts, the results for `Cc1ccc(C2C(C#N)=C(N)Oc3cc4c(cc32)OCO4)cc1` (stereo not drawn) are -5.8% (inactive) and 373.
On the same counts, the results for `O=C(O)CC(C(=O)OCCOc1ccccc1)N1CCOCC1` (stereo not drawn) are 6.4% (inactive) and 504.
In the same order, the values of `CN(C)S(=O)(=O)c1ccc(C(=O)N2CCC(c3nc4ccccc4o3)CC2)cc1` are 8.2% (inactive) and 468.
For the compound `O=C(CN1CCC(n2nnc3cc(F)ccc32)CC1)Nc1ccc2c(c1)CCC2`, the inhibition is -57.1% (inactive) and the cell count came out at 590.
On the same counts, the results for `CCOC(=O)CSc1nnc(CNC(=O)c2cccs2)n1-c1cc(OC)ccc1OC` are -3.3% (inactive) and 521.
Consider `Cc1cnc(C(=O)NCCc2ccc(S(=O)(=O)NC(=O)NC3CCCCC3)cc2)cn1`, for which the cell count amounted to 609 and the inhibition was 0.1% (inactive).
In the same order, the values of `O=C(CCn1c(=O)sc2ccccc21)NC1=NCCS1` are 620 and -25.8% (inactive).
On the same counts, the results for `Cc1ccc(C(C)C)c(OCCCN2CC(C)OC(C)C2)c1` (stereo not drawn) are 344 and -3.9% (inactive).
In the same order, the values of `COc1cccc(-c2cc(C(=O)Nc3cc(OC)c(OC)c(OC)c3)no2)c1` are 461 and -4.5% (inactive).
In the case of `O=C1NC(c2ccccc2)(C(F)(F)F)SC2=NCCCN12` (stereo not drawn), the inhibition was 4.8% (inactive) and the cell count was 429.
On the same counts, the results for `O=C(CP(=O)(CO)CO)c1ccc(Cl)cc1` are -2.9% (inactive) and 863.
On the same counts, the results for `CC(C)[N+]1(C)[C@@H]2CC[C@H]1CC(OC(=O)C(CO)c1ccccc1)C2` (stereo partly drawn) are -3.8% (inactive) and 466.
On the same counts, the results for `CCC(=O)N1CCc2cc(Br)cc(S(=O)(=O)CCC(=O)NCC3CCCO3)c21` (stereo not drawn) are 2.7% (inactive) and 628.
`COc1cc(OC)cc(-c2nc3nc(C)c(CCC(=O)O)c(C)n3n2)c1`: the inhibition was -14.6% (inactive) and the cell count came to 681.
`CCOC(=O)C(CC)(CCC(=O)O)c1csc(N)n1` (stereo not drawn): the cell count worked out at 518 and the inhibition is 9.6% (inactive).
In the same order, the values of `O=C1CC(=O)N(Cc2cccs2)C(=O)N1` are 336 and 4.7% (inactive).
Consider `COc1cccc(-c2cc3nc4c(c(N5CCC6(CC5)OCCO6)n3n2)CCCC4)c1`, for which the inhibition was 10.2% (inactive) and the cell count turned out to be 479.
Consider `Nc1nc(C(=O)N2CCOCC2)nn1S(=O)(=O)c1ccc(Cl)cc1`, for which the inhibition was 23.2% (active) and the cell count stood at 177.
In the same order, the values of `O=C(Nc1ccc2c(c1)OCO2)C1CCCN1C(=O)Nc1ccccc1F` (stereo not drawn) are 9% (inactive) and 432.
For the compound `CCOc1cccc(OCCOCCN2CCCC2)c1`, the inhibition is 0.5% (inactive) and the cell count was determined as 802.
On the same counts, the results for `COc1cccc(C(=O)Nc2cnc(NC(=O)c3ccco3)cc2C)c1` are 12.5% (inactive) and 463.
In the same order, the values of `CC(C)(C)c1cc(C(=O)O)nn1-c1ccccc1` are 2.5% (inactive) and 446.
In the same order, the values of `COc1ccccc1OCCn1c(=O)sc2ccccc21` are 9.8% (inactive) and 478.
For the compound `COC(=O)c1c(C(=O)OC)n(CCCN)c2ccc(C)cc12`, the inhibition is 10.9% (inactive) and the cell count is 434.
On the same counts, the results for `COc1ccc(OCc2nc(N)nc(Nc3cccc(C)c3C)n2)cc1` are 3.3% (inactive) and 369.
On the same counts, the results for `N=c1c(C(=O)NCc2ccc(F)cc2)cc2c(=O)n3ccccc3nc2n1CCCN1CCOCC1` are 4.4% (inactive) and 537.
On the same counts, the results for `Cc1cc(NC(=O)COc2ncnc3sc(C)c(C)c23)no1` are 1.3% (inactive) and 418.
With `CCOC(=O)c1ccc(COC(=O)CCc2nc3ccccc3[nH]c2=O)o1`, the inhibition is 10.6% (inactive) and the cell count was 410.
Take `COc1ccc(N2CCN(c3oc(COc4ccccc4)nc3C#N)CC2)cc1`: the inhibition is 9.4% (inactive) and the cell count was 449.

The nature of the next experiment: reduction of polyQ htt aggregates in cells – imaging, exon1htt(103Q)mCFP cells, high-content imaging, primary screen (AID 483;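 active = visual image review flags a hit and inhibition of aggregation exceeds 20%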;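 also: compound exposure lasted 3 days before fixation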;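 as to nuclei count: percent of the per-plate median nuclei count of sample wells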). Particulars: exon1htt(103Q)mCFP cell line, aggregate imaging, at 2 µM; inhibition of aggregation: stronger effect = higher value; nuclei count: measured here: cell count, toxicity.
Turning to `O=C(Cc1ccc(S(=O)(=O)N2CCCC2)s1)Nc1nc2c(s1)CCCC2`, the nuclei count turned out to be 94.3% and the inhibition of aggregation was 25.3% (inactive).
Regarding `Cn1nnnc1SCC(=O)NCc1ccco1`, the inhibition of aggregation was -7.3% (inactive) and the nuclei count came to 133%.
`COc1cc(Cn2c(C(=O)O)cc3sccc32)cc(OC)c1OC`: the nuclei count worked out at 98.8% and the inhibition of aggregation is 2.5% (inactive).
On the same counts, the results for `CCOCCCNC(=O)CCNS(=O)(=O)c1ccc(C)cc1` are 90.3% and -10.7% (inactive).
On the same counts, the results for `COc1ccc2c(c1)CCc1c(C(=O)N3CCCc4ccccc43)noc1-2` are 69.7% and 17.4% (inactive).
In the same order, the values of `COc1ccc(OC)c(NC(=O)C2CCN(c3cc(-c4ccccc4)nc4ncnn34)CC2)c1` are 95% and 17% (inactive).
As for `CC(C)C12CN3CC(C(C)C)(CN(C1)C3c1ccc3c(c1)OCO3)C2=O` (stereo not drawn), the inhibition of aggregation is -9.1% (inactive) and the nuclei count was 98.4%.
For the compound `C/C(CC(O)(/C=N/O)c1ccccc1)=N\O` (stereo not drawn), the inhibition of aggregation is 4% (inactive) and the nuclei count came to 97%.
In the case of `Cn1cc(C(=O)NC2CCCCCCC2)c(=O)c2cc(S(=O)(=O)N3CCCC3)ccc21`, the inhibition of aggregation is 8.6% (inactive) and the nuclei count came to 109%.
On the same counts, the results for `Cc1ccc(C2C(C#N)=C(N)Oc3cc4c(cc32)OCO4)cc1` (stereo not drawn) are 32.6% (inactive) and 69.9%.
As to `CN(C)S(=O)(=O)c1ccc(C(=O)N2CCC(c3nc4ccccc4o3)CC2)cc1`, the nuclei count turned out to be 103% and the inhibition of aggregation was -9.7% (inactive).
On the same counts, the results for `O=C(CN1CCC(n2nnc3cc(F)ccc32)CC1)Nc1ccc2c(c1)CCC2` are 112% and -14.1% (inactive).
On the same counts, the results for `CCOC(=O)CSc1nnc(CNC(=O)c2cccs2)n1-c1cc(OC)ccc1OC` are 103% and -5.1% (inactive).
Turning to `O=C(CCn1c(=O)sc2ccccc21)NC1=NCCS1`, the nuclei count amounted to 102% and the inhibition of aggregation is 8.6% (inactive).
On the same counts, the results for `Cc1ccc(C(C)C)c(OCCCN2CC(C)OC(C)C2)c1` (stereo not drawn) are 106% and -17.9% (inactive).
Turning to `COc1cccc(-c2cc(C(=O)Nc3cc(OC)c(OC)c(OC)c3)no2)c1`, the inhibition of aggregation was 1.1% (inactive) and the nuclei count amounted to 55.1%.
As for `O=C1NC(c2ccccc2)(C(F)(F)F)SC2=NCCCN12` (stereo not drawn), the inhibition of aggregation is 12.3% (inactive) and the nuclei count came out at 106%.
In the same order, the values of `O=C(CP(=O)(CO)CO)c1ccc(Cl)cc1` are 18.9% (inactive) and 119%.
As to `CCC(=O)N1CCc2cc(Br)cc(S(=O)(=O)CCC(=O)NCC3CCCO3)c21` (stereo not drawn), the nuclei count amounted to 76.3% and the inhibition of aggregation is 12.7% (inactive).
In the same order, the values of `COc1cc(OC)cc(-c2nc3nc(C)c(CCC(=O)O)c(C)n3n2)c1` are 111% and 0.2% (inactive).
On the same counts, the results for `CCOC(=O)C(CC)(CCC(=O)O)c1csc(N)n1` (stereo not drawn) are 91.6% and -2.8% (inactive).
On the same counts, the results for `O=C1CC(=O)N(Cc2cccs2)C(=O)N1` are 98.3% and 12.5% (inactive).
For `COc1cccc(-c2cc3nc4c(c(N5CCC6(CC5)OCCO6)n3n2)CCCC4)c1`, the inhibition of aggregation was 18.9% (inactive) and the nuclei count worked out at 98.9%.
In the same order, the values of `Nc1nc(C(=O)N2CCOCC2)nn1S(=O)(=O)c1ccc(Cl)cc1` are -3.7% (inactive) and 103%.
On the same counts, the results for `O=C(Nc1ccc2c(c1)OCO2)C1CCCN1C(=O)Nc1ccccc1F` (stereo not drawn) are -11.8% (inactive) and 98.2%.
Regarding `CCOc1cccc(OCCOCCN2CCCC2)c1`, the inhibition of aggregation was 2.1% (inactive) and the nuclei count was determined as 79.5%.
On to `COc1cccc(C(=O)Nc2cnc(NC(=O)c3ccco3)cc2C)c1`, for which the nuclei count stood at 98.1% and the inhibition of aggregation was -2.9% (inactive).
In the same order, the values of `CC(C)(C)c1cc(C(=O)O)nn1-c1ccccc1` are 94.2% and 2.7% (inactive).
On the same counts, the results for `COc1ccccc1OCCn1c(=O)sc2ccccc21` are 90.3% and -14.7% (inactive).
In the same order, the values of `COC(=O)c1c(C(=O)OC)n(CCCN)c2ccc(C)cc12` are 100% and 1.8% (inactive).
`COc1ccc(OCc2nc(N)nc(Nc3cccc(C)c3C)n2)cc1`: the nuclei count amounted to 102% and the inhibition of aggregation was -10.8% (inactive).
Consider `N=c1c(C(=O)NCc2ccc(F)cc2)cc2c(=O)n3ccccc3nc2n1CCCN1CCOCC1`, for which the inhibition of aggregation was -26.3% (inactive) and the nuclei count was found to be 102%.
For the compound `Cc1cc(NC(=O)COc2ncnc3sc(C)c(C)c23)no1`, the inhibition of aggregation is -2.1% (inactive) and the nuclei count stood at 100%.
In the same order, the values of `CCOC(=O)c1ccc(COC(=O)CCc2nc3ccccc3[nH]c2=O)o1` are -18.4% (inactive) and 108%.
Consider `COc1ccc(N2CCN(c3oc(COc4ccccc4)nc3C#N)CC2)cc1`, for which the inhibition of aggregation is -7.4% (inactive) and the nuclei count amounted to 102%.
